A selection: hits, their analogues and other compounds. The true share with any hit is near 8%.
VP16 counter: VP16 counterscreen qHTS for inhibitors of ROR gamma transcriptional activity; Drosophila S2 Gal4-VP16 UAS-luciferase, luminescence, 20 h; Potency, µM (doses to about 53.6 µM), inactives show top-dose activity, negative = inhibition, usual class: inhibitors; 310,000 compounds, 3.5% hits; AID 2546, 2010;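 note: Gal4-VP16 expression switched on by copper sulfate through the metallothionein promoter; potency is the fitted concentration of half-maximal effect; nearly all actives have a fitted effect of over 50% in size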
FBPA coupling cs: qHTS Assay for Inhibitors of Fructose-1,6-bisphosphate Aldolase from Giardia Lamblia: Coupling assay counterscreen | coupling enzyme system counterscreen, AmpLite Red fluorescence | activity change, negative = inhibition, % at 58.2 µM, hits read low | 290,000 compounds, 0.67% hits; in the data active = activity change below about -30%
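Activity here indicates interference with the coupling reaction, not aldolase inhibition. Compounds at 57.5 uM final met coupling enzymes for 10 min at RT; substrate and AmpLite Red detection followed, with a 525/598 nm fluorescence read after 20 min.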
TSHR antag: Antagonists of the Thyroid Stimulating Hormone Receptor: HTS campaign; Thyrotropin receptor (Homo sapiens), P16473; TSHR-expressing cells, TSH-stimulated cAMP HTRF, 2 h; stronger effect = lower value; activity change, negative = inhibition, % at 11.5 µM; 330,000 compounds, 0.2% hits;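 active = activity change below a set negative limit, meaning inhibition stronger than a set level, cut at about -70% in these data; inconclusive = activity change between two set negative limits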
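Freshly harvested TSHR cells receive pin-tooled compound, then EC80 TSH at 4nM final. After 2 hours at 37 deg C, antibody in lysis buffer and cAMP-d2 are added; 30 minutes at ambient temperature precede the HTRF read.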
RORg inh: qHTS for inhibitors of ROR gamma transcriptional activity; 310,000 compounds, 5.4% hits; Drosophila S2 Gal4-RORgamma UAS-luciferase reporter, 20 h; Nuclear receptor ROR-gamma (Mus musculus), P51450; Potency, µM (top dose mostly 53.6 µM), for the others: top-dose activity change, negative = inhibition, hits mostly inhibitors; note: potency is the fitted concentration of half-maximal effect; nearly all actives have a fitted effect of over 60% in size
Target sequence (P51450 whole entry, looked up, the tested form may be a part): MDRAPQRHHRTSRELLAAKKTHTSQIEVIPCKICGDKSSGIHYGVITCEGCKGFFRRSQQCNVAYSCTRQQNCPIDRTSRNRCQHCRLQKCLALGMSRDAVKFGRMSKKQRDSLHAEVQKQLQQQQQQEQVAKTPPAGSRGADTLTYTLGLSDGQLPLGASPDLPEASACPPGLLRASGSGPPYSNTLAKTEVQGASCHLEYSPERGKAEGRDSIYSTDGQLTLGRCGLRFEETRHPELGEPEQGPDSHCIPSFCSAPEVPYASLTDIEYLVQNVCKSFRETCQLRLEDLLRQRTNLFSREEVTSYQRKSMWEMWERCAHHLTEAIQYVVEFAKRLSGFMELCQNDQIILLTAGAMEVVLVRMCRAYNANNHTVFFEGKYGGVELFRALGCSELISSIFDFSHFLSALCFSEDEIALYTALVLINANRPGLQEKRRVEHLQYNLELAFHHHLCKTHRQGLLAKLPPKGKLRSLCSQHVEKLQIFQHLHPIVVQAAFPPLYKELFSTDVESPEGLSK
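Compounds are pin-transferred onto Drosophila Schneider cells expressing a copper-inducible Gal4–ROR gamma transactivation domain fusion. After 1 hr, copper sulfate is added to 700 uM final; luciferase is read 20 hr later.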
ELG1 repair inh: qHTS screen for small molecules that inhibit ELG1-dependent DNA repair in human embryonic kidney (HEK293T) cells expressing luciferase-tagged ELG1; HEK293T ELG1-luciferase reporter, luminescence, 16 h; DNA damage induced by 5-fluorouridine; Potency, µM (highest dose often 46.1 µM), for the others: top-dose activity change, negative = inhibition, most hits filed as inhibitors; AID 504467, 2011; 330,000 compounds, 2.3% hits; note: potency is the fitted concentration of half-maximal effect; nearly all actives have a fitted effect of over 55% in size
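In this reporter screen, reduction of luminescence relative to DMSO vehicle indicated activity. Compounds and 5-fluorouridine were added together to 2,000 cells per well, incubated for 16 hr at 37 °C, then developed with ONE-Glo.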
Numbers without * were called inactive; ? = inconclusive; . = not tested or not shown; [ ] = dose if it differs, or a comment. Unless noted, calls come from the whole dose curve; as a rule, active = well fitted curve in the direction sought with a large enough effect; inconclusive = small, poorly fitted or top-dose-only effect, or another doubt; inactive = no such curve, though single readings can be large; an effect the other way counts as inactive or inconclusive. % is set by controls: 0 for no effect and ±100 for the full control effect.

SMILES | VP16 counter | FBPA coupling cs | TSHR antag | RORg inh | ELG1 repair inh
CCOC(=O)C1=C(Cc2ccc(Cl)cc2)C(=O)c2ccccc2C1=O | ? | -36.7* | 1.0 | 8.91µM* | 18.3%
CS(=O)(=O)Nc1ccc(C(=O)N2CC(=O)Nc3ccccc32)cc1 | -2.6% | -1.6 | -1.9 | -4.4% | -0.2%
O=C(N/N=C\c1ccc[nH]1)C1COc2ccccc2O1 (stereo not given) | ? | -11.8 | -2.2 | 11.2µM* | 5.7%
CC(C)(C)NC(=S)NNC(=O)c1ccncc1 | 17.8µM* | -16.3 | -15.1 | 1.12µM* | 2.7%
O=C1[C@H]2O[C@@H]2[C@@H](O)[C@H]2[C@H]1CCn1c(=O)n(Cc3cc4c(cc3Cl)OCO4)c(=O)n12 | 10.8%[10 µM] | -0.1 | . | -0.4%[10 µM] | .
CCNc1nc(C23CC4CC(CC(C4)C2)C3)cs1 | ? | 1.7 | -73.2* | 10µM* | -19.6%
CCOC(=O)N1CCN(C(=O)c2nn(-c3cc(OC)cc(OC)c3)c(=O)c3ccccc23)CC1 | 9.8% | 3.0 | 0.1 | ? | ?
CCCC(=O)NC(=S)Nc1cccc2c(O)cccc12 | ? | -5.3 | -6.2 | 12.6µM* | 5.9%
CCCCn1c(SCC(=O)Nc2cccc(OC)c2)nc2ccc(N3CCOCC3)cc2c1=O | 12.6µM* | -32.5* | -4.8 | 5.01µM* | ?
CCCCn1c(NCCO)nc2ccccc21 | -3.0% | 1.4 | 9.9 | 27.2% | 4.0%
CCc1ccc(C(=O)CN2C(=O)NC3(CCc4ccccc43)C2=O)cc1 (stereo not given) | . | . | 17.8 | . | 13.3%
O=C(/C=C/c1cccs1)Nc1ccncc1 | -3.9% | 1.3 | 5.2 | 17.1% | ?
O=C(N/N=C1\CC(c2ccccc2)Oc2ccccc21)c1cccnc1 (stereo not given) | 3.98µM* | 2.3 | -1.1 | 5.62µM* | ?
CC1(C)S/C(=N/N=C/c2cccs2)NC1=O | 5.01µM* | 0.7 | -1.4 | 0.794µM* | ?
Cc1[nH]n(-c2ccccc2)c(=O)c1/C=N/O | 3.55µM* | -8.0 | 25.5 | 2.51µM* | 13.4%
c1ccc2[nH]c(CCCc3nc4ccccc4[nH]3)nc2c1 | 2.2% | -2.4 | -8.1 | -2.3% | 3.1%
O=C(CSc1nnc(C2CC2)n1-c1ccccc1)N1CCNC1=O | . | . | -13.2 | . | 1.8%
COCCCNC(=S)Nc1cc2oc3ccccc3c2cc1OC | 7.08µM* | -0.6 | -15.3 | 5.62µM* | -5.8%
Cc1noc(C)c1C(=O)N1CCC[C@@]2(CCN(C(=O)NC(C)C)C2)C1 | 9.4% | 2.3 | . | 1.2% | .
CN(CC(=O)Nc1ccc(F)c(F)c1F)C(=O)C1CCN(C(=O)Nc2ccccc2)CC1 | . | . | 5.4 | . | 11.3%
COc1ccc(N2CCN(CC(=O)Nc3nnc(-c4ccccc4)s3)CC2)cc1 | ? | -0.9 | -0.2 | 10µM* | 9.9%
CS/C(N)=C(C#N)/C(C#N)=C(\N)SC | 2.1% | 1.6 | . | 15.2% | .
COc1ccccc1/C=C1\NC(=S)N(CC2CCCO2)C1=O (stereo not given) | 12.6µM* | -9.0 | -16.7 | 14.8% | -5.6%
Cc1n[nH]c(=S)n1/N=C/c1ccc(-c2ccccc2[N+](=O)[O-])o1 | ? | -3.7 | -6.2 | ? | ?
CC1CCC(NC(=O)CN2C(=O)NC3(CCCCC3C)C2=O)CC1 (stereo not given) | . | . | -4.0 | . | 14.9%
SMILES | VP16 counter | FBPA coupling cs | TSHR antag | RORg inh | ELG1 repair inh
COc1ccc(-n2c(=O)c(C)nc3cnc(Nc4cccc(OC)c4)nc32)cc1 | -1.6% | -0.8 | . | 25.6% | .
CSc1nc(N)c2ncn([C@H]3O[C@H](COP(=O)(O)OP(=O)(O)O)[C@@H](O)[C@@H]3O)c2n1 | 3.6% | 0.7 | . | 4.1% | .
CC(/C=C/c1ccc2c(c1)OCO2)=N/NC(=O)c1ccc(C)nc1 | 7.94µM* | -0.3 | 7.8 | 7.94µM* | -29.7%
CCOc1ccccc1NC(=O)C1CCCN(S(=O)(=O)c2ccc(-n3cnnn3)cc2)C1 (stereo not given) | -1.1% | 1.2 | -1.3 | -13.7% | -19.5%
CCc1cccc2c3c([nH]c12)[C@@](CC)(CC(=O)O)OCC3 | -0.7%[17 µM] | 16.0 | . | -14.8%[16.9 µM] | .
N#CC1=C(N)Oc2c(ccc3cccnc23)C1c1cccnc1 (stereo not given) | -13.8% | -0.5 | 8.7 | 6.8% | ?
COc1ccc(NC(=S)NCc2ccco2)cc1 | ? | -1.5 | 1.0 | 11.2µM* | ?
O=C(CN(Cc1ccc(F)cc1)C(=O)CCC(=O)Nc1nccs1)NCc1ccccc1 | -0.6% | 0.2 | 3.4 | 15.5% | 9.0%
O=C(CNC(=O)c1ccc2ccccc2c1)NCc1ccc(F)cc1 | 4.5% | 3.1 | 4.3 | 0.5% | -17.8%
O=C(Nc1nccs1)c1ccc(Br)cc1 | ? | -2.9 | -11.8 | 8.91µM* | ?
CCOC(=O)c1sc(NC(=O)CSc2nccc(C)n2)c(C#N)c1C | -4.5% | 3.7 | -9.6 | -21.0% | 5.8%
O=[N+]([O-])c1ccc(O)c(/C=N/Nc2ccc(Cl)nn2)c1 | 1.41µM* | -3.1 | 3.3 | 1µM* | ?
Cc1cccc(NC(=S)NCCN2CCOCC2)c1 | ? | 1.1 | -0.5 | ? | 17.7%
O=C(Nc1ccc(OCC(=O)N2CCOCC2)cc1)c1ccccc1Cl | 7.94µM* | . | -13.8 | 11.2µM* | ?
COC(=O)c1ccc(NC(=S)Nc2ccccn2)cc1 | 1µM* | 1.3 | -9.9 | 1µM* | ?
OB(O)c1ccc(B(O)O)cc1 | 0.5% | -0.3 | . | -2.9% | .
COc1ccc(C(=O)OCC(=O)N2CCN(C(=O)c3ccco3)CC2)cc1OC | . | . | -4.9 | . | 3.1%
CN1CCN(c2ncc3nc(CCc4ccccc4)c(=O)n(Cc4ccc(F)cc4)c3n2)CC1 | -24.8% | 5.4 | . | -43.8% | .
Cn1cc(-c2cccc(C(F)(F)F)c2)cc(C#N)c1=O | 11.1% | 1.2 | -7.0 | 26.4% | 17.8%
CN(CC(=O)Nc1ccccc1Br)C(=O)CNC(=O)c1ccco1 | . | . | 7.8 | . | 9.5%
